{"source": "the supplement of paper PMC13094657", "key": {"[1]": {"test_system": "MDA-MB-231", "assay": "cell viability relative to vehicle unstimulated control (fraction); higher = more viable cells", "settings": "pre-treatment time: 18 h then 24 h IFNg/TNF"}, "[2]": {"test_system": "MDA-MB-231", "assay": "kynurenine production, fold change vs DMSO IFNg/TNF control; higher = more kynurenine produced (less inhibition)", "settings": "pre-treatment time: 18 h then 24 h IFNg/TNF", "method_in_brief": "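In 96-well plates, MDA-MB-231 cells (7 × 10^4/well) were given 24 h to settle, pre-treated for 18 h with each natural product in 0.1% DMSO, and stimulated for 24 h with IFNγ (1 U/ml) and TNF (6.25 ng/ml) at 37°C. Supernatants were processed with trichloroacetic acid and p-dimethylaminobenzaldehyde and read at 492 nm against 0–100 μM standards. In the first screening round, kynurenine production, as fold change over same-plate cytokine-stimulated vehicle wells, was averaged over duplicate plates.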"}}, "note": "± gives the standard deviation of the averaged measurements.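 For cell viability relative to vehicle unstimulated control in this document: viability of the cells left after supernatant collection, read with Deep Blue dye added for 4 h, as absorbance at 570 nm minus 600 nm.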"}
{"molecule": "O=C(O)/C=C/c1ccccc1", "note": "[Trans-cinnamic acid] (compound dose: 10 uM)", "values": [{"measurement": "cell viability", "setting": "[1]", "value": "1.02 ± 0.019"}, {"measurement": "kynurenine production", "setting": "[2]", "value": "0.882 ± 0.022"}]}
{"molecule": "CC(C)=CCC[C@](C)(O)[C@H]1CC[C@]2(C)[C@@H]1[C@H](O)C[C@@H]1[C@@]3(C)CC[C@H](O)C(C)(C)[C@@H]3[C@@H](O[C@@H]3O[C@H](CO)[C@@H](O)[C@H](O)[C@H]3O[C@@H]3O[C@H](CO)[C@@H](O)[C@H](O)[C@H]3O)C[C@]12C", "note": "[Ginsenoside Rf] (compound dose: 10 uM)", "values": [{"measurement": "cell viability", "setting": "[1]", "value": "0.9642 ± 0.0068"}, {"measurement": "kynurenine production", "setting": "[2]", "value": "0.749 ± 0.17"}]}
{"molecule": "CC[C@@H](C(=O)[C@@H](C)[C@@H](O)[C@H](C)CCc1ccc(C)c(O)c1C(=O)O)[C@H]1O[C@](CC)([C@H]2CC[C@](O)(CC)[C@H](C)O2)C[C@@H]1C", "note": "[Lasalocid (sodium)] (compound dose: 10 uM)", "values": [{"measurement": "cell viability", "setting": "[1]", "value": "0.865 ± 0.04"}, {"measurement": "kynurenine production", "setting": "[2]", "value": "0.37 ± 0.0038"}]}
{"molecule": "C[C@@]12C[C@@]3(O)O[C@@H](O1)[C@]1(COC(=O)c4ccc(O)cc4)[C@@H]3C[C@]12O[C@@H]1O[C@H](CO)[C@@H](O)[C@H](O)[C@H]1O", "note": "[Oxypaeoniflorin] (compound dose: 10 uM)", "values": [{"measurement": "cell viability", "setting": "[1]", "value": "1.05 ± 0.069"}, {"measurement": "kynurenine production", "setting": "[2]", "value": "0.916 ± 0.082"}]}
{"molecule": "C/C=C1\\C(=O)C[C@H]2[C@@H]3CCC4=CC(=O)CC[C@]4(C)[C@H]3CC[C@]12C", "note": "[Guggulsterone] (compound dose: 10 uM)", "values": [{"measurement": "cell viability", "setting": "[1]", "value": "0.9378 ± 0.0046"}, {"measurement": "kynurenine production", "setting": "[2]", "value": "0.324 ± 0.043"}]}
{"molecule": "CC12CCC(CC1=O)C2(C)C", "note": "(centres undefined) [Camphor] (compound dose: 10 uM)", "values": [{"measurement": "cell viability", "setting": "[1]", "value": "0.977 ± 0.016"}, {"measurement": "kynurenine production", "setting": "[2]", "value": "0.832 ± 0.21"}]}
{"molecule": "C=C[C@@](C)(/C=C/c1ccc(O)cc1)CCC=C(C)C", "note": "[Bakuchiol] (compound dose: 10 uM)", "values": [{"measurement": "cell viability", "setting": "[1]", "value": "0.95 ± 0.037"}, {"measurement": "kynurenine production", "setting": "[2]", "value": "0.736 ± 0.018"}]}
